# In PubChem BioAssay (NCI):
# Compounds without any hit were thinned out: in the full panel of roughly 83,000, 20% have a hit.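 Note: values are percent growth. 100 is the growth of untreated cells, values between 100 and 0 indicate rising inhibition; between -100 and 0 indicates cell death.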 Unmarked numbers belong to inactive results. The source made the active and inactive calls. Rule for the calls: active = growth percent below 10; inactive = the rest.
# Tests used:
# Assay in all cases: NCI-60 one-dose screen, 48 h (100 = growth as untreated, 0 = no growth, -100 = all killed)
# Details in all cases: 10 µM
# SK-MEL-2 melanoma = system: SK-MEL-2 melanoma
# SN12C renal = system: SN12C renal
# UO-31 renal = system: UO-31 renal
# TK-10 renal = system: TK-10 renal
# CAKI-1 renal = system: CAKI-1 renal
# A498 renal = system: A498 renal
# CCRF-CEM leukemia = system: CCRF-CEM leukemia
# MOLT-4 leukemia = system: MOLT-4 leukemia
# SR leukemia = system: SR leukemia
# RPMI-8226 leukemia = system: RPMI-8226 leukemia
# OVCAR-8 ovarian = system: OVCAR-8 ovarian
# OVCAR-5 ovarian = system: OVCAR-5 ovarian
# OVCAR-4 ovarian = system: OVCAR-4 ovarian
# SK-OV-3 ovarian = system: SK-OV-3 ovarian
# IGROV1 ovarian = system: IGROV1 ovarian
# OVCAR-3 ovarian = system: OVCAR-3 ovarian
# HS 578T breast = system: HS 578T breast
# NCI/ADR-RES ovarian = system: NCI/ADR-RES ovarian
# ACHN renal = system: ACHN renal
Structure (SMILES),growth (SK-MEL-2 melanoma),growth (SN12C renal),growth (UO-31 renal),growth (TK-10 renal),growth (CAKI-1 renal),growth (A498 renal),growth (CCRF-CEM leukemia),growth (MOLT-4 leukemia),growth (SR leukemia),growth (RPMI-8226 leukemia),growth (OVCAR-8 ovarian),growth (OVCAR-5 ovarian),growth (OVCAR-4 ovarian),growth (SK-OV-3 ovarian),growth (IGROV1 ovarian),growth (OVCAR-3 ovarian),growth (HS 578T breast),growth (NCI/ADR-RES ovarian),growth (ACHN renal)
O=C1/C(=C/c2ccc(O)cc2)CSc2ccc(Cl)cc21,97.8%,81.5%,73.1%,103%,79.9%,99.5%,12.4%,22.3%,62.7%,98.2%,89.8%,95.2%,94.9%,105%,16.7%,90.4%,71.1%,82.2%,–
COc1cc(OC)cc(-c2ccc(-c3ccc(C(=N)N)cn3)o2)c1,-76.8% (active),-50.5% (active),–,0.358% (active),16.1%,44.1%,-25.6% (active),-41.9% (active),0.771% (active),-50% (active),9.75% (active),-0.187% (active),–,31.2%,–,19.4%,-11.6% (active),74.5%,1.34% (active)
Cc1cc(C)c(C(=O)OC(C)CNC2CCCCC2)c(C)c1 (stereo unspecified),95%,100%,68.6%,92%,97%,92.1%,89.7%,84.7%,81.6%,92.9%,101%,59.2%,101%,96.7%,101%,98.5%,100%,92.3%,–
Cc1cccc2c1O/C(=C\c1ncc([N+](=O)[O-])n1C)C2=O,-45.3% (active),-48.5% (active),-38.9% (active),-34.3% (active),-29.7% (active),-72.7% (active),5.23% (active),-0.52% (active),9.3% (active),-13% (active),-21.3% (active),-15.7% (active),-2.81% (active),-17.5% (active),-18.1% (active),-12.2% (active),-23.9% (active),2.37% (active),–
Cc1ccc(S(=O)(=O)Nc2cccc3[nH]c(C(F)(F)F)nc23)cc1,2.59% (active),47.8%,–,36.7%,25.9%,13.7%,13.6%,31.7%,10.8%,-3.69% (active),31%,35.3%,36%,4.74% (active),–,4.74% (active),24.4%,4.81% (active),49.8%
COc1ccc(C2=NNC(c3sc(Cl)nc3Cl)C2)cc1 (stereo unspecified),62.8%,22.4%,85.3%,116%,97.4%,102%,17.7%,7.63% (active),2.77% (active),81%,70.3%,123%,80.5%,90%,63.3%,61.9%,114%,105%,–
CS(=O)(=O)Nc1ccc(OCc2nnc(-c3ccc(Cl)cc3)o2)c(F)c1,112%,88.1%,–,111%,91.3%,62.5%,97.5%,81%,81.2%,87.9%,98.1%,99.5%,82.1%,88.8%,104%,107%,98.1%,96.9%,86%
Cc1ccc(-c2cc(-c3cccc(Nc4ccnc5cc(Cl)ccc45)c3)nc3nc(N)[nH]c(=O)c23)cc1,87.6%,96.6%,–,112%,94.8%,109%,56.1%,81.8%,48.9%,92.8%,92.5%,–,111%,111%,76.7%,92.7%,104%,100%,105%
COc1cccc2c1C(=O)c1c(O)c3c(c(O)c1C2=O)C[C@@](O)(C(=O)COC(=O)c1ccccc1)C[C@@H]3OC1CC(N)C(O)C(C)O1 (stereo partly specified),-92% (active),-86% (active),–,-79.8% (active),-89.3% (active),-66.2% (active),-54% (active),-66% (active),-43.7% (active),-66.4% (active),-77.3% (active),-94.9% (active),–,-72.8% (active),-75.2% (active),-93.6% (active),-41.6% (active),22.5%,–
CC1=CC2OC34COC3CC(OC(=O)C(F)(F)F)C4(C)C2(C)CC1 (stereo unspecified),104%,98.4%,–,101%,102%,79.6%,101%,113%,99.3%,101%,106%,–,103%,102%,–,118%,97.7%,105%,98.4%
COc1ccc(-c2[nH]ncc2-c2cc(OC)c(OC)c(OC)c2)cc1,-2.39% (active),20.8%,–,44.7%,6.08% (active),-19.9% (active),2.66% (active),-6.22% (active),0.125% (active),0.214% (active),9.19% (active),20.7%,26.8%,-0.205% (active),28.8%,-17.5% (active),16.1%,14.5%,14.8%
COc1ccc(C2C=C(c3ccc(Cl)c(Cl)c3)N=C3SC(C)=CN32)cc1 (stereo unspecified),94.8%,99.6%,77.5%,92.8%,95.7%,91%,82.8%,79.5%,9.84% (active),18%,94%,102%,91.3%,109%,–,95.5%,105%,107%,–
COC(=O)c1c(C)nc(Nc2nc3ccccc3s2)nc1-c1ccc(Cl)cc1Cl,120%,99.8%,81.2%,120%,99.6%,100%,95%,84.7%,99.4%,96.2%,103%,113%,91.6%,102%,124%,92.2%,108%,104%,–
CCCCCCCCCCCCCCCC(=O)N1CCN(C)CC1,86.5%,74.6%,–,73.8%,69.9%,92.3%,34.9%,61.4%,-3.08% (active),71%,86.3%,86.3%,87.6%,84.9%,52.3%,86.8%,90.1%,90.3%,81.8%
Nc1ccc(C2=CC(c3ccc(Cl)cc3)N3C=CSC3=N2)cc1 (stereo unspecified),-49.9% (active),-45.2% (active),-96% (active),-30.1% (active),-19.5% (active),-93.5% (active),-22.1% (active),-11% (active),-11.5% (active),-21.3% (active),-1.84% (active),-66.1% (active),0.424% (active),-51% (active),-88.8% (active),-63.1% (active),16.8%,31.6%,–
